According to PubChem BioAssay AID2796 (The Scripps Research Institute Molecular Screening Center, 2010):
In all, about 320,000 compounds went through this assay and about 8,000 (2.5%) were called active. No stated cut-off is given here; in the data, active means activation above about 47%; inactive means the rest. The entries come from a sample that favours actives as a whole.

Biological target: Aryl hydrocarbon receptor (Homo sapiens) (UniProt P35869)
Test: AHR activators, primary screen, cell-based, luminescence, luciferase reporter, human (AID 2796);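 further: 0% = vehicle wells and 100% = reference agonist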
Settings: AHR-responsive luciferase reporter cells, at 5 µM, stronger effect = higher value

Sequence of Aryl hydrocarbon receptor (Homo sapiens) (P35869 whole entry, looked up): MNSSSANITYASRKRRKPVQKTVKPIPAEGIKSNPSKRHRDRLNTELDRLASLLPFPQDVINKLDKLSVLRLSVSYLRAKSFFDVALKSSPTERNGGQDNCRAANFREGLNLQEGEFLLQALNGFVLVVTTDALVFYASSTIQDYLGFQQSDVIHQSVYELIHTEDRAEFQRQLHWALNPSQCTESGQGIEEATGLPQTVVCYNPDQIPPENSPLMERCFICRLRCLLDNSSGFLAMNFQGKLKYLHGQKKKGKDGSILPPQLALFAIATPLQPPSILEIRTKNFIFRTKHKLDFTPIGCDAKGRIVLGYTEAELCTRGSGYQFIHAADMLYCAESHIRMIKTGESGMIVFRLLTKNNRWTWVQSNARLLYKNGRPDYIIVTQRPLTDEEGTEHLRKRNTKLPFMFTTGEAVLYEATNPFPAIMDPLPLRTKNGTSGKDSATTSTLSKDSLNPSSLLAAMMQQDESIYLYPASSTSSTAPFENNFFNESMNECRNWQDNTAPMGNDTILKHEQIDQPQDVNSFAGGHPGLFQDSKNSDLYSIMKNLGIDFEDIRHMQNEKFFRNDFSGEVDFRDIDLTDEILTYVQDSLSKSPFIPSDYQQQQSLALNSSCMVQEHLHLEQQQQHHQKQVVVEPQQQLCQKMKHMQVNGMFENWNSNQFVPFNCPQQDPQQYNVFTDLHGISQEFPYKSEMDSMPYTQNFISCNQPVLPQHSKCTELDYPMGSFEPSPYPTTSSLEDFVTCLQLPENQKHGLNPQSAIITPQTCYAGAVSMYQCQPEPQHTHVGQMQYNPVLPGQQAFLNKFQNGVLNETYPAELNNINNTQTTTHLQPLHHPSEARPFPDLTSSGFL

activation, active:
CCOC(=O)C1CCN(c2ncnc3c2oc2ccc(Br)cc23)CC1 66.9%
C=CCn1cc(Cl)cc(C(=O)Nc2ccccc2)c1=O 50.9%
CC(C)(C)Oc1ccccc1Nc1nc(NCCO)nc(N2CCCC2)n1 53.9%
O=C(Nc1ccc2sc3ccccc3c(=O)c2c1)c1ccccc1Cl 49.1%
c1ccc(Nc2nc(-c3ccncc3)cs2)nc1 79%
CC1CCc2sc3nc(N4CCN(CCO)CC4)n4ncnc4c3c2C1 (stereo not given) 61.8%
COCCNC(=S)N/N=C/c1c(C)[nH]c2ccccc12 47.6%
COc1cc(CNCc2ccc3c(c2)OCO3)c([N+](=O)[O-])cc1OC 111%
C=CCN(CC=C)S(=O)(=O)c1ccc(C(=O)Nc2nc3c(s2)CCc2ccccc2-3)cc1 50.7%
O=[N+]([O-])c1cccc(/C([O-])=C(/C(=S)Nc2ccccc2F)[n+]2ccccc2)c1 49.5%
COc1ccccc1/C=C/C1=NC(=C\N(C)C)/C(=O)O1 57.2%
CCCCC(=O)Nc1nc(C)c(-c2csc(Nc3ccc(Cl)cc3)n2)s1 49.2%

activation, inactive:
Cc1ccc(-n2[nH]c(C)c(/C=N/NC(=O)c3cccc([N+](=O)[O-])c3)c2=O)cc1C 15.9%
O=C(CCC(=O)c1cccs1)Nc1nc2ccccc2s1 38%
COc1ccc2[nH]c(C(=O)Nc3ccccc3Cl)cc2c1 21%
Cc1c(/C=N\NC(=O)c2cc3ccccc3o2)c2ccccc2n1C 26.2%
O=C(Cn1ncc(N2CCCC2)c(Br)c1=O)c1ccc(Cl)cc1 3.04%
Cc1cccc(NC(=O)c2cc(N3C(=O)CCC3=O)ccc2Cl)n1 -0.56%
C[C@H](CO)N1C[C@H](C)[C@H](CN(C)C(=O)Nc2ccc(C(F)(F)F)cc2)Oc2c(NC(=O)c3ccncc3)cccc2C1=O 5.42%
C=CCNC(=O)c1ccc2c3n(nc2c1)-c1ccc(C)cc1CO3 -9.75%
N/C(=N\OS(=O)(=O)c1cccc([N+](=O)[O-])c1)c1ccncc1 0.65%
O=[N+]([O-])c1ccc2[nH]c3c(c2c1)CCCC3O (stereo not given) -1.41%
COC(=O)Cc1ccc(OCC(=O)Nc2ccc(OC(F)(F)F)cc2)cc1 1.97%
CC(C)(C)c1cc(C(=O)NCc2cccnc2)ccn1 5.21%
COCCN(Cc1ccccc1)C(=O)Cc1ccc(S(=O)(=O)N2CCOCC2)s1 0.03%
CCNCCC(=O)N1c2ccccc2Sc2ccc(NC(=O)OCC)cc21 12.7%
CN(C)S(=O)(=O)c1ccc2oc(SCC(=O)Nc3ccccc3F)nc2c1 10.3%
COc1ccc(-c2cc(C(=O)Nc3ccccc3O)c3ccccc3n2)cc1 -7.68%
O=C(Nc1cc(S(=O)(=O)N2CCCCC2)ccc1Cl)C1COc2ccccc2O1 (stereo not given) 0.26%
O=C(Nc1ccc(NC(=O)c2cccs2)cn1)c1ccco1 -2.71%
Cc1ccc(NC(=O)NCC(c2cccnc2)N2CCOCC2)cc1 (stereo not given) 3.2%
COc1ccc(C2CC(c3cccs3)=NN2c2ccccc2)cc1 (stereo not given) 3.12%
Cc1cccc(N(C(=O)Cn2nnc(-c3ccc(C)o3)n2)C(C(=O)NC2CCCC2)c2ccncc2)c1 (stereo not given) -1.02%
Cc1ccc(N(C(=O)c2sc(C)nc2C)C(C(=O)NC(C)(C)C)c2ccncc2)cc1 (stereo not given) -0.51%
CCOP(=O)(OCC)C(Nc1ccc([N+](=O)[O-])cc1)c1ccc(Cl)cc1 (stereo not given) 0.69%
O=C(CN1CCN(S(=O)(=O)c2cccc(Cl)c2)CC1)N1CCCCC1 -1.59%
COc1cccc(CNS(=O)(=O)c2cc3c(cc2C)n(C)c(=O)c(=O)n3C)c1 -0.05%
COc1ccccc1C(=O)Nn1c(-c2cccs2)nc2ccccc2c1=O 13.9%
CCCCNC(=O)C1CCCN(S(=O)(=O)c2ccc(S(=O)(=O)NCC(C)C)cc2)C1 (stereo not given) -3.28%
O=C(Nn1cnc2ccccc2c1=O)c1ccccc1 4.61%
CC(C)(C)OC(=O)C[C@@H]1C/C=C\C[C@@H](CC(=O)NCCO)C(=O)N[C@H](Cc2c[nH]c3ccccc23)COC1=O 0.32%
O=C(Nc1cc2c3c(c1)CC(=O)N3CCC2)c1ccccc1F 3.64%
Cc1ccc(-n2nc3c(c2NC(=O)CCC2CCCCC2)CS(=O)C3)cc1 (stereo not given) 18.5%
Cc1cc2ncn(CCCCOc3ccccc3)c2cc1C -0.22%
NC(=O)CSc1c[nH]c2ccccc12 20.9%
Cc1ccc(C(=O)OCC(=O)N2CC(C)CC(C)C2)cc1S(=O)(=O)N1CCCCC1 (stereo not given) 0.38%
O=C(Nc1ncc2c(n1)-c1ccccc1OC2)c1ccc(Cl)cc1 37%
Cn1cccc1C(=O)NC(=O)COC(=O)Cc1coc2ccc3ccccc3c12 16.2%
COc1cnc(SCc2ccc(Cl)c(Cl)c2)nc1Cl -1.43%
NC(=O)C1CCN(C(=O)COc2ccc3c4c(c(=O)oc3c2)CCC4)CC1 -1.05%
CCCn1cc(S(=O)(=O)c2ccc(C)cc2)c(=O)c2cc(OCC)ccc21 -2.12%
O=C(Nc1cccc(NC(=O)c2ccccc2[N+](=O)[O-])c1)c1ccccc1Cl 8.43%
COc1ccc(C(=O)Nc2cc(S(=O)(=O)N3CCCC3)ccc2Cl)cc1 3.58%
CCOC(=O)N1CCN(Cc2nc3ccc([N+](=O)[O-])cc3c(=O)n2-c2cccc(OC)c2)CC1 32.6%
c1csc(CN2CCN(Cc3cccs3)C2c2cccs2)c1 -2.12%
CCCCn1c(N)c(N(Cc2ccccc2OC)C(=O)COc2cc(C)ccc2Cl)c(=O)[nH]c1=O 4.71%
CC(=O)Nc1ccc(NC(=O)CCN2C(=O)C3CC=CCC3C2=O)cc1 (stereo not given) -0.48%
COc1ccc(C(C(=O)NCc2ccccc2)N(Cc2cccs2)C(=O)c2cnccn2)cc1 (stereo not given) -1.35%
CC1CN(c2nc(-c3ccccc3)nnc2-c2ccccc2)CC(C)O1 (stereo not given) 10.3%
CC(=O)N1CSCC1C(=O)O (stereo not given) 0.15%
